Test results as given in PubChem BioAssay AID1626 (SRMLSC, 2009).
Values joined by “and” are separate entries in the source; they are usually repeats but may differ in a detail not shown here. Equal values may be shown once. In all, about 220,000 compounds went through this assay and about 2,000 (0.91%) were called active. Roughly 2% stayed inconclusive and do not appear here. Only a sample is shown. Measured potencies and affinities stand elsewhere. Values without a mark were called inactive. Rule as the data show it: inconclusive = inhibition above about 80% without an active follow-up result; inactive = below that; test concentration not stated here.

Test: M. tuberculosis H37Rv growth inhibitors, H37Rv strain (AID 1626);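 also: bacteria incubated seven days before Alamar blue readout; 0% = bacteria only wells and 100% = bacteria with antibiotic wells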
Details: hits give high values, concentration not given here

Row | Compound | inhibition
1 | Cc1ccc(SCc2ccc(C(=O)N3CCCCC3)cc2)cc1 | 4.74%
2 | COC(=O)CCCCC1SCC(NC(=O)c2ccccc2)C1OC(C)=O (stereo unspecified) | -1.97%
3 | COC(=O)/C(=C\Nc1ccc(OC)cc1)NC(=O)c1ccc(Cl)cc1Cl | 46.4%
4 | CCN(CC)CCOC(=O)c1ccc(NC(=O)/C=C/c2cccs2)cc1 | -0.83%
5 | CCCOC(=O)c1ccc(NS(=O)(=O)c2cccs2)cc1 | 8.32%
6 | NS(=O)(=O)c1ccc(NC(=O)/C=C/c2cccs2)cc1 | -2.49%
7 | O=C(/C=C/c1cccs1)Nc1ccncc1 | -3.31%
8 | CC(=O)Nc1ccc(N(C(=O)c2ccco2)C(C(=O)NC2CCCC2)c2cccs2)cc1 (stereo unspecified) | -12.6%
9 | O=C(O)c1cc([N+](=O)[O-])ccc1Nc1ccccc1 | 0.55%
10 | CCOC(=O)C1=C(C)N(Cc2ccccc2)C(=O)NC1c1ccccc1OS(=O)(=O)c1ccccc1[N+](=O)[O-] (stereo unspecified) | 1.38%
11 | CCNC(=O)CN(C1CCCCC1)S(C)(=O)=O | -1.63%
12 | Cc1cc(N2CCN(C(=O)c3ccco3)CC2)n2ncnc2n1 | 0.62%
13 | O=C(Nc1ccc(Cl)c(Cl)c1)Oc1ccc(NC(=O)c2ccco2)cc1 | 61.8%
14 | CCc1ccc(C(C)NC(=O)Cc2ccc(F)cc2)cc1 (stereo unspecified) | 9.96%
15 | COCCCn1c(-c2ccccc2)nc2ccccc2c1=O | 5.89%
16 | CCOC(=O)Cn1c(-c2ccccc2)nc2ccccc2c1=O | 45.8%
17 | CCCNS(=O)(=O)c1ccc(OCC(=O)Nc2ccc3c(c2)OCO3)cc1 | -3.44%
18 | CCCN(CC1CC1)C(=S)Nc1ccc(C(C)=O)cc1 | -2.45%
19 | COc1ccc(-c2nn3c(C4CCCCC4)nnc3s2)cc1OC | 4.71%
20 | COc1cc(-c2nn3c(C4CCCCC4)nnc3s2)cc(OC)c1OC | 28.5%
21 | Cc1nnc(Sc2cc(C(=O)NCCCOC(C)C)c3ccccc3n2)s1 | 4.65%
22 | CCN1C(=O)C2(C(C#N)=C(N)Oc3n[nH]c(COC)c32)c2ccccc21 (stereo unspecified) | -1.31%
23 | Cc1cccc2cc(CNCc3ccccc3)c(Cl)nc12 | -2.86%
24 | Cc1ccc(CNCc2ccccc2Cl)cc1 | 6.89%

Row | Compound | inhibition
25 | Cc1cc(C)c(NC(=O)CSc2nc3ccc(NC(=O)CSc4nnnn4Cc4ccccc4)cc3s2)c(C)c1 | 8.59%
26 | O=C(CCN1CCN(Cc2ccccc2)CC1)Nc1cccc(Cl)c1 | -5.85%
27 | Cc1ccc2c(CN3CCN(Cc4ccc5c(c4)OCO5)CC3)cc(=O)oc2c1C | -3.12%
28 | Cc1cc(C)c2c(CN3CCN(Cc4ccc5c(c4)OCO5)CC3)cc(=O)oc2c1 | 23.5%
29 | CCOc1ccccc1NC(=O)CN1C(=O)CSC(C)C1=O (stereo unspecified) | 2.75%
30 | CNC(=S)N1N=C(c2ccc(C)cc2)CC1c1ccc(OC)cc1 (stereo unspecified) | 3.11%
31 | COC(=O)c1cn(C(=O)/C=C/c2ccc(OC)c(OC)c2)c2ccccc12 | 4.86%
32 | c1ccc(Cn2c(CNc3nc4ccccc4n3CCN3CCCCC3)nc3ccccc32)cc1 | 16.8%
33 | CCOC(=O)c1ccc(NC(=S)NNC(=O)C2(C)CC2(Cl)Cl)cc1 (stereo unspecified) | 1.27%
34 | O=C1/C(=C/c2ccco2)SC(=S)N1c1cccnc1 | -3.57%
35 | N=C1S/C(=C\c2ccco2)C(=O)N1c1ccc2c(c1)OCO2 | 3.8%
36 | CN1C(=O)C(=Cc2ccc(-c3cccc(Cl)c3)o2)C(=O)N(C)C1=O | 5.04%
37 | O=C1OC(c2cccs2)=N/C1=C\c1ccc(-c2cccc(Cl)c2)o1 | 4.3%
38 | O=S(=O)(c1cnc(Cl)c(Br)c1)N1CCN(c2ncccn2)CC1 | -10.8%
39 | Cc1ccc(C(NC(=O)c2ccccc2)C(Cl)(Cl)Cl)cc1 (stereo unspecified) | 5.19%
40 | CC(=O)NC(O)C(=O)c1ccccc1 (stereo unspecified) | 3.23%
41 | O=Cc1cn(CC(=O)NCC2CCCO2)c2ccccc12 (stereo unspecified) | 2.23%
42 | Cc1occc1-c1nnc(SCC(=O)NC2CCCC2)n1-c1ccccc1 | 2.16%
43 | CC(=O)CSc1ncnc2c1cnn2-c1ccccc1 | -1.25%
44 | CCN(CC)C(=O)CSc1ncnc2c1cnn2Cc1ccccc1 | -79.5%
45 | NC(=O)CSc1ncnc2c1cnn2Cc1ccccc1 | -0.76%
46 | CCOC(=O)CC(=O)CSc1ncnc2c1cnn2-c1ccccc1 | -1.22%
47 | CCOC(=O)CNC(=O)CSc1ncnc2c1cnn2-c1ccc(Cl)cc1 | 14.2%
48 | CCOC(=O)Cn1cnc2c(cnn2-c2ccc(Cl)cc2)c1=O | -3.87%

Row | Compound | inhibition
49 | CC(C)(C)C(=O)CSc1ncnc2c1cnn2-c1ccccc1 | 9.82%
50 | CNC(=O)CSc1ncnc2c1cnn2-c1ccccc1 | -3.44%
51 | COc1ccc(Cc2nnc(SCC(=O)N3CCCCC3)o2)cc1 | 3.26%
52 | O=C1N(Cc2cccnc2)C[C@@H]2C[C@@H](c3cccc(C(F)(F)F)c3)N3CCC[C@@]123 | 2.57%
53 | CCCCOc1nc2ccccc2nc1C(C#N)S(=O)(=O)c1ccccc1 (stereo unspecified) | -4.72%
54 | CN(c1ccc(OCC(=O)OCC(=O)NCc2ccco2)cc1)S(=O)(=O)c1ccc2ccccc2c1 | -0.25%
55 | COc1ccccc1C(=O)C1CCCN(C(=O)c2snnc2C)C1 (stereo unspecified) | -0.23%
56 | Cc1ccc(SCC(=O)NCCSCc2ccccc2)cc1 | 7.41%
57 | CCOC(=O)CNC(=O)CSc1ncnc2c1cnn2-c1ccc(OC)cc1 | 14.6%
58 | CCOC(=O)CNC(=O)CSc1ncnc2c1cnn2-c1ccc(C)cc1 | -3.46%
59 | Cc1ccc(-n2ncc3c(SCC(=O)Nc4cc(C)on4)ncnc32)c(C)c1 | 0.2%
60 | CSc1ncnc2c1cnn2-c1ccc(C)cc1C | 11.1%
61 | COCc1cc(C)nc(Nc2ccc(C)c(C)c2)c1C#N | -2.04%
62 | CC1=C(C(=O)Nc2ccccc2)C(c2ccco2)NC(=O)N1 (stereo unspecified) | -10.5%
63 | COc1cc(NC(=O)CN2C(=O)NC(C)(c3ccccc3)C2=O)c(C)cc1[N+](=O)[O-] (stereo unspecified) | 3.59%
64 | Cc1cc(C)n2c(SC/C(O)=C(\C#N)c3nc4ccccc4[nH]3)nnc2n1 | -3.82%
65 | COc1ccc(C(=O)NCC2CCCO2)cc1OC (stereo unspecified) | -3.63%
66 | c1ccc(CN(CC2=NCCN2)c2ccccc2)cc1 | -7.61% and -7.26%
67 | CC(COc1ccccc1Cc1ccccc1)N1CCCCC1 (stereo unspecified) | 1.05%
68 | CCOc1cc(N2CCOCC2)c(OCC)cc1NC(=O)c1ccc2ccccc2n1 | 7.27%
69 | CCNc1nc(CN2CCCCC2)nc2scc(-c3ccccc3)c12 | 10.7%
70 | NC(=O)C1CC(O)CN1c1nc(CN2CCOCC2)nc2scc(-c3ccccc3)c12 (stereo unspecified) | -8.45%
71 | CN(Cc1ccccc1)c1nc(CN2CCOCC2)nc2scc(-c3ccccc3)c12 | 38.4%
72 | c1csc(-c2csc3nc(CN4CCOCC4)nc(NCc4ccc5c(c4)OCO5)c23)c1 | -6.15%

Row | Compound | inhibition
73 | CC/C(=N\Nc1ccccc1)c1c(O)n(-c2ccccc2)c(=O)[nH]c1=O | 47.3%
74 | C[C@H](NC(=O)c1[nH]cnc1C(=O)Nc1ccc(Cl)cc1)C(=O)OC(C)(C)C | 52.4%
75 | Cc1cccc(NC(=O)c2nc[nH]c2C(=O)N[C@@H](CC(C)C)C(=O)OC(C)(C)C)c1 | 39%
76 | C[C@H](NC(=O)c1nc[nH]c1C(=O)N[C@H](C)c1ccccc1)C(=O)OCc1ccccc1 | 2.36%
77 | Cc1cccc(NC(=O)c2nc[nH]c2C(=O)N[C@@H](C)C(=O)OC(C)(C)C)c1 | 80%
78 | CNC(=O)c1[nH]cnc1C(=O)N[C@@H](C)C(=O)OCc1ccccc1 | -1.09%
79 | Cc1cccc(NC(=O)c2nc[nH]c2C(=O)N[C@@H](Cc2ccccc2)C(=O)OCc2ccccc2)c1 | -0.81%
80 | COc1ccccc1-n1c(SCC(=O)Nc2ccccc2C)nc(O)cc1=O | -5.47%
81 | NNC(=O)[C@H]1C[C@@H]1c1ccccc1 | -1.45%
82 | Cc1ccc(SC(C)c2nc(-c3ccncc3)no2)cc1 (stereo unspecified) | 3.66%
83 | O=C(Cc1ccc(Cl)c(Cl)c1)Nc1ccc2[nH]c(=O)[nH]c2c1 | -1.82%
84 | Clc1ccc(C(c2ccccc2)N2CCNCC2)cc1 (stereo unspecified) | 0.35%
85 | CCOc1cc(/C=C/c2ccc3cccc([N+](=O)[O-])c3n2)ccc1O | -4.71%
86 | COc1cc(/C=C/C(=O)O)ccc1O | -3.73%
87 | Cc1ccc(NC(=S)N(Cc2ccccc2)C(C)C)cc1 | -1.3%
88 | CCC(C)c1c(O)nc(SCC(=O)Nc2ccccc2)[nH]c1=O (stereo unspecified) | -5.09%
89 | O=C(CSc1nc(O)cc(=O)[nH]1)Nc1ccc2c(c1)CCC2 | 6.46%
90 | CCCc1cc(=O)[nH]c(SCC(=O)Nc2ccc3c(c2)CCC3)n1 | 7.3%
91 | Nc1cc(=O)[nH]c(SCC(=O)Nc2ccc3c(c2)CCC3)n1 | 4.78%
92 | CCN(CC)C(=O)C(=O)Nc1ccc(Oc2ccccc2)cc1 | 14.4%
93 | COc1cccc(CNCCc2c[nH]c3ccccc23)c1OCc1ccccc1 | 52.7%
94 | COc1cccc(CNCCc2c[nH]c3ccccc23)c1OCc1ccc(F)cc1 | 28.9%
95 | COc1cc(CNCCCCO)ccc1OCc1ccccc1F | 0.63%
96 | CCNCc1ccc(OCc2ccccc2F)c(OC)c1 | 6.78%
